The campaign covered roughly 100,000 compounds. About 770 (0.77%) were called active. The list comes from a sample in which actives are over-represented; it also holds similar structures and randomly drawn compounds. A number with no mark means an inactive call. Rule as the data show it: active = inhibition above about 50%; inactive = the rest.
Molecular target: Gag-Pol polyprotein (Human immunodeficiency virus type 1 group M subtype B (isolate HXB2)) (UniProt P04585)
Assay: RNase H inhibition, HIV 1 Gag Pol polyprotein, FRET biochemical assay, screening (AID 372)
Conditions: HIV-1 RT RNase H, FRET RNA/DNA substrate fluorescence; at 10 µM; stronger effect = higher value

Row | Compound | inhibition
1 | COc1cccc(N/C=C(\C#N)c2nc(-c3ccc(O)c(OC)c3)cs2)c1 | 13%
2 | Cc1cc2c(c(=O)o1)C(c1cccs1)C(C#N)=C(N)O2 (configuration not stated) | 4%
3 | Cc1nnc(Nc2ccc3c(c2)ncn3C)c2ccccc12 | 0%
4 | Cc1cc(C)n(S(=O)(=O)c2ccc(Cl)c(Cl)c2Cl)n1 | 23%
5 | O=C1NC(=S)S/C1=C/c1ccc(Cl)cc1 | 10%
6 | O=[N+]([O-])c1ccccc1S(=O)(=O)NCCSCc1ccc(Cl)cc1 | 50% (active)
7 | CN1C[N+]([O-])=C(c2ccccc2)C1(C)C | 3%
8 | CC(C)(C)c1cc(CCC(=O)NCCO)cc(C(C)(C)C)c1O | 0%
9 | CCOc1ccc(NC(=S)NC(=O)/C=C/c2ccc(C)cc2)c([N+](=O)[O-])c1 | 21%
10 | CCOc1ccccc1NC(=O)c1c(NC(=O)c2ccco2)sc2c1CCC(C)C2 (configuration not stated) | 7%
11 | CCOC(=O)c1sc(NC(=O)Cn2nc([N+](=O)[O-])c([N+](=O)[O-])c2C)c(C(=O)OCC)c1C | 6%
12 | CCc1ccc(C=Nn2c(-c3ccc(Cl)cc3)n[nH]c2=S)cc1 | 3%
13 | Cc1ccc(/C=C/C(=O)NC(=S)Nc2ccc(S(=O)(=O)N=C(N)N)cc2)cc1 | 63% (active)
14 | O=C(COc1ccccc1[N+](=O)[O-])N/N=C/c1cc(I)ccc1O | 5%
15 | COc1ccc(-n2nnnc2C(=Cc2ccc(N(C)C)cc2)c2nnnn2-c2ccc(OC)cc2)cc1 | 9%
16 | CCC1CCc2c(sc(NC(=O)c3cc([N+](=O)[O-])ccc3Cl)c2C(N)=O)C1 (configuration not stated) | 14%
17 | CC(C)(C)c1cc(/C=N/NC(=O)c2ccccc2O)cc(C(C)(C)C)c1O | 25%
18 | O=C(Nc1ccc(O)cc1)c1ccc2c(c1)C(=O)N(c1ccccn1)C2=O | 13%
19 | O=C(Nc1ccc2oc(-c3cc(Br)ccc3Cl)nc2c1)c1ccc([N+](=O)[O-])o1 | 20%
20 | CCOC(=O)C1=C(C)NC(=S)NC1c1ccc(Cl)c(Cl)c1 (configuration not stated) | 7%
21 | Cc1ccc(N2NC(=O)/C(=C/c3ccc(Br)cc3)C2=O)cc1C | 15%
22 | O=Cc1cc(Cl)c(OCc2ccc([N+](=O)[O-])cc2)c(Cl)c1 | 25%
23 | CCc1ccc(/C=C2/SC(=S)N(CCC(=O)O)C2=O)cc1 | 8%

Row | Compound | inhibition
24 | Cc1ccc2oc(-c3ccc(NC(=O)COc4ccc(Cl)cc4)cc3)nc2c1 | 28%
25 | COc1cc(-c2nc3sc4c(c3c(=O)[nH]2)CCCC4)ccc1OCc1cccc(F)c1 | 56% (active)
26 | O=C1C(N2CCOCC2)=C/C(=N\S(=O)(=O)c2ccc(Cl)cc2)c2ccccc21 | 61% (active)
27 | O=C(COc1ccc(Cl)cc1Cl)Nc1ccc(O)c(-c2nc3ccccc3s2)c1 | 61% (active)
28 | O=C(NN=C1CCCCC1)C(=O)Nc1ccc(F)cc1 | 8%
29 | COc1cc(N/C=C(/C#N)c2nc(-c3ccc(OC)c(OC)c3)cs2)c(OC)cc1Cl | 48%
30 | COC(=O)c1cccc(-c2ccc(/C=C3\C(=O)N(c4ccc(S(N)(=O)=O)cc4)N=C3C)o2)c1 | 28%
31 | CCC(C(=O)Nc1cc(Cl)ccc1OC)c1ccccc1 (configuration not stated) | 29%
32 | COc1ccc(/C=C2\SC(N)=NC2=O)cc1OC(=O)c1cccc2ccccc12 | 53% (active)
33 | O=C(O)CCCCCN1C(=O)/C(=C/c2ccc(O)c(O)c2)SC1=S | 53% (active)
34 | Cc1nc(-c2ccccc2)sc1C(=O)Nc1ccc(-c2cn3ccccc3n2)cc1 | 6%
35 | O=C(Nc1ccc2ccccc2c1)c1ccccc1Cl | 3%
36 | O=[N+]([O-])c1ccccc1S(=O)(=O)NCCSc1ccccc1 | 33%
37 | CS(=O)(=O)N(CC(=O)NCCSCc1ccc(Cl)cc1)c1ccc(Cl)cc1 | 55% (active)
38 | CCOP(=O)(CN1CCN(CP(=O)(OCC)OCC)CC1)OCC | 2%
39 | O=S(=O)(Nc1nccs1)c1ccc(NC(=S)Nc2ccccc2)cc1 | 8%
40 | O=C(COc1ccc(Cl)cc1)Nc1ccc2oc(-c3ccc(Cl)cc3)nc2c1 | 54% (active)
41 | COc1cccc(COc2cc3oc(=O)c4c(c3cc2Cl)CCCC4)c1 | 12%
42 | O=C(NCCOc1cccc2ccccc12)Nc1cccc2ccccc12 | 51% (active)
43 | O=C1NC(=O)N(c2ccccc2F)C(=O)/C1=C/c1ccc(OCc2cccc(C(=O)O)c2)cc1 | 4%
44 | Cc1cccc(C(=O)Nc2cccc(C(=O)Nc3ccccc3Cl)c2)c1 | 13%
45 | CCOC(=O)c1c(NC(=O)c2cc(-c3ccc(C)c(C)c3)nc3ccccc23)sc(C(N)=O)c1C | 5%
46 | O=C1CC(c2ccccc2)CC(O)=C1C=NCc1ccc(F)cc1 (configuration not stated) | 8%

Row | Compound | inhibition
47 | Nc1ccc(S(=O)(=O)O)c2cccc(S(=O)(=O)O)c12 | 6%
48 | CC1=NN(C(=O)c2cccc(O)c2)C(O)(c2ccc(Br)cc2)C1 (configuration not stated) | 8%
49 | O=C(CCc1ccccc1)Nc1sc2c(c1C(=O)O)CCCC2 | 4%
50 | S=c1[nH]c2ccccc2n1CCOc1ccc(Cl)cc1 | 39%
51 | CN(C(=O)c1ccc(Cl)c([N+](=O)[O-])c1)c1ccccc1 | 17%
52 | NC1=NC(=O)/C(=C/c2cccc(OS(=O)(=O)c3ccc4ccccc4c3)c2)S1 | 50% (active)
53 | O=C(COc1ccc2ccccc2c1)N/N=C/c1ccccc1Br | 13%
54 | O=C(N/N=C/c1ccc(O)c(Br)c1)c1cccc(Br)c1 | 0%
55 | CCOc1ccc(C(=O)Nc2cccc(-c3nc4cc(C)ccc4o3)c2C)cc1Br | 11%
56 | Cc1ccc(NC(=O)C2CC(=O)N(c3ccc(Br)cc3)C2)cc1Cl (configuration not stated) | 5%
57 | O=C(Nc1ccc2oc(-c3cccc(Cl)c3)nc2c1)c1cccc(F)c1 | 50% (active)
58 | COc1ccc2c(c1)c(=O)oc1cc(OCc3ccc(C(=O)O)cc3)ccc12 | 19%
59 | O=C(N/N=C/c1cccc(O)c1O)c1cc(O)cc(O)c1 | 86% (active)
60 | CCOC(=O)c1ccc(-c2ccc(/C=N/O)o2)cc1 | 0%
61 | C=CCN1C(=O)/C(=C/c2ccc(N(C)C)cc2)SC1=S | 17%
62 | O=C1NC(=S)S/C1=C\c1cccc(OS(=O)(=O)c2cccc([N+](=O)[O-])c2)c1 | 44%
63 | CC(=O)Nc1ccc2nn(-c3ccc(F)cc3)nc2c1 | 4%
64 | COc1ccc(CNC(=O)C(=O)Nc2cc(C)ccc2OC)cc1 | 30%
65 | Cc1cc(NC(=O)CSc2nnc3c4ccccc4n(C)c3n2)no1 | 4%
66 | CC(C)(C)c1cc(C(c2ccccc2O)N2CCOCC2)cc(C(C)(C)C)c1O (configuration not stated) | 22%
67 | Cc1cc(Br)cc(C)c1NC(=O)c1cccnc1 | 2%

From PubChem BioAssay AID372 (MTDP, 2006)
